The values that follow come from PubChem BioAssay.

Assay [1] is described as follows: anti-His antibody binders, primary screen, artefact control for SMM control protein annotation, biochemical, small-molecule microarray, 635 nm fluorescence (AID 1128).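 Further: score merges feature fluorescence with signal-to-noise for each printed compound spot.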 Conditions: anti-His Alexa647 antibody binding, higher = more signal.
The test system of assay [2] is Human papillomavirus type 1a E7 protein (residues 1-88). The assay can be described thus: HPV1a E7 small-molecule binders, primary screen, biochemical, small-molecule microarray, residues 1-88, 635 nm (AID 1129). Conditions: small-molecule microarray binding, fluorescence 635 nm; higher = more signal.
Assay [3] addresses Focal adhesion kinase 1 (Homo sapiens) (UniProt Q05397). The assay can be described thus: small-molecule microarray binders of FAK, primary screen, biochemical, 635/667 nm fluorescence, BSA, DTT (AID 1130).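 Further: composite of spot emission at 667 nm and signal to noise over triplicate slides.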 The following applies: PTK2 binding, 635 nm fluorescence, higher = more signal.
For assay [4], the system named is Fibrinogen (Alexa647-labelled). The assay can be described thus: fibrinogen binders on compound microarrays, profiling panel, artefact control for SMM control-protein annotation, biochemical, small-molecule microarray, 635/667 nm fluorescence (AID 1131).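 Further: z-score merges 667 nm fluorescence with per-spot signal-to-noise over triplicate slides.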 The following applies: fibrinogen-A647 binding fluorescence, higher = more signal.
In assay [5] the target is Follistatin (Homo sapiens) (UniProt P19883). The assay can be described thus: follistatin binders on small-molecule microarrays, primary screen, biochemical, small-molecule microarray, 635/667 nm fluorescence (AID 1132). The following applies: FST binding, 635 nm fluorescence, higher = more signal.
Sequence of Follistatin (Homo sapiens) (P19883 whole entry, looked up): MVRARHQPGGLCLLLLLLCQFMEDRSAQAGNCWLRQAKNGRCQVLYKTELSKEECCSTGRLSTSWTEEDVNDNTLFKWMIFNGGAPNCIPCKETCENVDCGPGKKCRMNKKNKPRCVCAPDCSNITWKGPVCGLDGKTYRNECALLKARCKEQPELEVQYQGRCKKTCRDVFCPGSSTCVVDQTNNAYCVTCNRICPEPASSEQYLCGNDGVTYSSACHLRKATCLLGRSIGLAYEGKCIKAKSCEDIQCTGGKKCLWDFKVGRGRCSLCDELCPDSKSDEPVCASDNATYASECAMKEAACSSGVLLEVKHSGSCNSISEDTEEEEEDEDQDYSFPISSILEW
Assay [6] concerns the target Fibroblast growth factor 2 (Homo sapiens) (UniProt P09038). The assay can be described thus: FGF2 binders on small-molecule microarrays, primary screen, biochemical, small-molecule microarray, 635/667 nm fluorescence (AID 1133). The following applies: small-molecule microarray binding, FGF2, fluorescence 635/667; higher = more signal.
Assay [7] can be described thus: mitochondrial membrane potential change in A549 cells, profiling panel, cell-based, JC-1 fluorescence, basal, 24 h, 100 nL (AID 1138).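 Further: A549 lung adenocarcinoma cells under basal conditions with no added stimulus; test concentration not given here.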 Conditions: higher = more signal.
The test system of a further assay is Lefty1. The assay can be described thus: Lefty1 binders on small-molecule microarrays, primary screen, biochemical, small-molecule microarray, 635/667 nm fluorescence (AID 1139). The following applies: small-molecule microarray binding, fluorescence 635/667; higher = more signal.
For assay [8], the system named is wheat germ agglutinin (Triticum aestivum), Alexa647-labelled. The assay can be described thus: wheat germ agglutinin binders on compound microarrays, profiling panel, artefact control for SMM control-protein annotation, biochemical, small-molecule microarray, 635/667 nm fluorescence (AID 1140).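 Further: score merges 667 nm feature emission with signal to noise over triplicate slides.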 The following applies: WGA-A647 binding, 635 nm fluorescence, higher = more signal.

Assay [9] addresses Luciferin 4-monooxygenase (Photinus pyralis) (UniProt P08659). Nature of the assay: firefly luciferase enzyme inhibitors, primary screen, biochemical, luminescence, purified enzyme, 2006 set (AID 1141).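 Further: cell-free assay with purified firefly luciferase at 100 ng per well in PBS; test concentration not given here.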 The following applies: SteadyGlo luminescence, 30 min, higher = more signal, called active from +8 up or from −8 down.
Assay [10] has as its system Wnt5a (protein binding on small-molecule microarray). Nature of the assay: Wnt5a binders on small-molecule microarray, primary screen, biophysical, 635/667 nm fluorescence (AID 1142).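 Further: fluorescence read at 667 nm with signal to noise per printed feature.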 The following applies: 635 nm fluorescence, higher = more signal.
Assay [11] in a line: cell viability in Huh7 cells, primary screen, cytotoxicity control for HCV replication inhibitor project, CellTiter-Glo luminescence, basal, 48 h (AID 1143).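 Further: Huh7 hepatoma cells carrying a hepatitis C replication reporter with no stimulus; test concentration not given here.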 Conditions: Huh7 HCV replicon, higher = more signal, called active from +8 up or from −8 down. (In ATP-based viability assays light output follows the ATP content of the culture.)
The nature of assay [12]: P. aeruginosa biofilm formation inhibitors, primary screen, PAO1 strain, BacTiter-Glo luminescence, LB-PBS (AID 1144). The following applies: 12 h, higher = more signal.
Assay [13] in a line: CREB reporter modulators without forskolin, primary screen, cell-based, PC12, CRE-LacZ reporter, unstimulated (AID 1145). The following applies: no forskolin, luminescence, 4.5 h, higher = more signal, called active from +8 up or from −8 down.
A short description of assay [14]: CREB reporter modulators under forskolin, primary screen, cell-based, PC12, CRE-LacZ reporter, forskolin-stimulated (AID 1146).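 Further: PC12 cells with 6xCRE LacZ reporter stimulated by forskolin 10 µM; beta-galactosidase reporter signal reflecting CREB driven transcription.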 Conditions: luminescence, 4.5 h, higher = more signal, called active from +8 up or from −8 down.
Assay [15] has as its target Streptavidin (Streptomyces avidinii) (UniProt P22629). The assay can be described thus: streptavidin binders on small-molecule microarray, primary screen, artefact control for SMM compound annotation, biophysical, 635/667 nm fluorescence (AID 1147).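 Further: signal reflects streptavidin binding to arrayed compounds as a control protein.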 The following applies: streptavidin binding, higher = more signal.
A short description of assay [16]: small-molecule binders of probe aInhba, primary screen, biochemical, small-molecule microarray, 635/667 nm fluorescence (AID 1148).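 Further: score merges 667nm spot fluorescence with signal-to-noise for antibody binding to printed compounds.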 The following applies: higher = more signal.
Assay [17] deals with Torsin-1A (Homo sapiens) (UniProt O14656). The assay can be described thus: torsin A binders from cell lysate, primary screen, small-molecule microarray, wild-type, 635/667 nm (AID 1149). Conditions: COS7 hTOR1A-WT lysate, 635 nm fluorescence, higher = more signal.
Sequence of Torsin-1A (Homo sapiens) (O14656 whole entry, looked up): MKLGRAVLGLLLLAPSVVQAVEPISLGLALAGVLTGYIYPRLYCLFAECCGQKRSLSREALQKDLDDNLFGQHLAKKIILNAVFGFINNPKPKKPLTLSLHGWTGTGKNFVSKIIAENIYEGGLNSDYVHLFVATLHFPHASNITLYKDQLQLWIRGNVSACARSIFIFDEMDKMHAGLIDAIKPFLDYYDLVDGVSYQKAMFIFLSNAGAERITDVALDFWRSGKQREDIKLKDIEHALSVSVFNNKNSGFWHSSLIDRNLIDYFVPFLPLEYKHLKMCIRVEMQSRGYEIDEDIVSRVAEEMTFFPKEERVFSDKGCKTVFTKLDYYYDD
The target is the same in assay [18]. The assay can be described thus: small-molecule binders of mutant TOR1A in lysate, primary screen, cell lysate, small-molecule microarray, COS7 lysate, 635/667 nm fluorescence (AID 1150).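 Further: score pools 667 nm emission and signal to noise measuring lysate protein binding.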 Conditions: COS7 hTOR1A mutant lysate, 635 nm fluorescence, higher = more signal.
The test system of assay [19] is Sonic hedgehog protein (Shh). Nature of the assay: small-molecule binders of Shh protein, primary screen, biochemical, small-molecule microarray, 635/667 nm fluorescence (AID 1151).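 Further: Shh protein binding to compounds spotted on small-molecule microarray slides; score combines spot fluorescence intensity with signal-to-noise across triplicate slides.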 Conditions: small-molecule microarray binding, 635 nm fluorescence; higher = more signal.

Calls of active or inactive are those of the source. Unless noted, how the calls were made is not given here.

Sequence of Fibroblast growth factor 2 (Homo sapiens) (P09038 whole entry, looked up): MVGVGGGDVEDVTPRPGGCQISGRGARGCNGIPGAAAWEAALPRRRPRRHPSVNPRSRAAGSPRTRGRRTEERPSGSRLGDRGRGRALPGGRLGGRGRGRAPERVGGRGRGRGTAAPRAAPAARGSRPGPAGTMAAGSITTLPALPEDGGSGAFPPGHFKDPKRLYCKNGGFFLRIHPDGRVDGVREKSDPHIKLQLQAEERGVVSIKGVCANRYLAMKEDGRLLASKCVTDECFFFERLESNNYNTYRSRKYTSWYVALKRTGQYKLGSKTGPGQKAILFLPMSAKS
Sequence of Streptavidin (Streptomyces avidinii) (P22629 whole entry, looked up): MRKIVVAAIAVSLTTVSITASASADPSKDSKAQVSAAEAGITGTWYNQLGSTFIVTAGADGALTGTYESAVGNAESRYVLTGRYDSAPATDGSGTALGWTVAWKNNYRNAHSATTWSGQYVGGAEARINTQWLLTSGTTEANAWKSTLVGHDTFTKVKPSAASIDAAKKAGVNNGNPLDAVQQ
Sequence of Focal adhesion kinase 1 (Homo sapiens) (Q05397 whole entry, looked up): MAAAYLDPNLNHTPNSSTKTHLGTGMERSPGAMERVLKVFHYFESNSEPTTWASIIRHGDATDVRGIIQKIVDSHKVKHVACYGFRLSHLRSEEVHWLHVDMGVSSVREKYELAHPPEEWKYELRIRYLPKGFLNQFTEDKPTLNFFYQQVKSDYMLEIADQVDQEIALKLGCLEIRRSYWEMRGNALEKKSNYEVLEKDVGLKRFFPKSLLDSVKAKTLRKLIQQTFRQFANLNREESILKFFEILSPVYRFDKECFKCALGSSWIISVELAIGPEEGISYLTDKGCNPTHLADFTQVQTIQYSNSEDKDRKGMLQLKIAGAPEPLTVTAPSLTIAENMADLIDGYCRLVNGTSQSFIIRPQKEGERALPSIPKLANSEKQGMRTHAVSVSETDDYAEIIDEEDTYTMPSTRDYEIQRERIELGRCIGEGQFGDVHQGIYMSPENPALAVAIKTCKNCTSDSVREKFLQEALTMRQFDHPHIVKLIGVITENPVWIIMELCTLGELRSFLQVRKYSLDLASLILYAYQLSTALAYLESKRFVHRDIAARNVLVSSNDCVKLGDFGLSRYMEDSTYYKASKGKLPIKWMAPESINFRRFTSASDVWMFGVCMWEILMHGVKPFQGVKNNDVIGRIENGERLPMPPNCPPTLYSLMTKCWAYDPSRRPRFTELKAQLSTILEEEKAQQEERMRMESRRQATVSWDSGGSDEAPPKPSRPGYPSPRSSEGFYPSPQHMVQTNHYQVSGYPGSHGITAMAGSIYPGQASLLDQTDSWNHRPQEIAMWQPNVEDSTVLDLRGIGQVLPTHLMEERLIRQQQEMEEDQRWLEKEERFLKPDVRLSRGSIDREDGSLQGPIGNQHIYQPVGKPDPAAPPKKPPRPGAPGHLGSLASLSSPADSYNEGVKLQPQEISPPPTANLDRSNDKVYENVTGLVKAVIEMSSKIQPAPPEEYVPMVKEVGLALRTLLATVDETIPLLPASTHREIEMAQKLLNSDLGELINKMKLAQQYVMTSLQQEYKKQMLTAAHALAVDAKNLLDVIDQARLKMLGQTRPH
Sequence of Luciferin 4-monooxygenase (Photinus pyralis) (P08659 whole entry, looked up): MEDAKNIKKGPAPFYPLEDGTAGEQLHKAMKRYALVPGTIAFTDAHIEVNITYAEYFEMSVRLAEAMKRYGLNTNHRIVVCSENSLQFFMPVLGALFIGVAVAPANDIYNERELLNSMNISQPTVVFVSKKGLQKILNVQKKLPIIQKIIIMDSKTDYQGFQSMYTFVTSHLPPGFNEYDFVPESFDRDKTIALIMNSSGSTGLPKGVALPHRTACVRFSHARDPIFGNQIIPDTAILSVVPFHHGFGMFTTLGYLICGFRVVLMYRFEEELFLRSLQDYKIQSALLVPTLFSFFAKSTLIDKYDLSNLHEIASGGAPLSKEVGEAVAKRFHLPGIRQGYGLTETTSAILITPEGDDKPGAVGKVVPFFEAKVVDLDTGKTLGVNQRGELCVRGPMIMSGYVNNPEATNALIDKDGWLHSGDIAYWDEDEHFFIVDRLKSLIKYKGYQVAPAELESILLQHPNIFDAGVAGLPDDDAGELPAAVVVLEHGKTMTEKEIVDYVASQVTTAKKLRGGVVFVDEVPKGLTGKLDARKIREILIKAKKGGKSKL

For `COCCOC(=O)N1C(=O)[C@@]2(c3cc(C#CC4=CCCCC4)ccc31)[C@H](C(=O)N1CCN(c3ncccn3)CC1)[C@H]1C(=O)O[C@H](c3ccccc3)[C@H](c3ccccc3)N1[C@@H]2c1ccccc1OCCO`, the composite z-score in assay [1] was determined as 0.353; in assay [2], 1.18; in assay [3], 0.377; in assay [4] it was 0.936; in [5] it was 1.18; in assay [6], 0.956. Besides, the composite z-score in the assay on Lefty1 is 0.787; in assay [8], 0.792; in assay [10], 0.337; in [15], 0.496; in assay [16], -0.0332; in the assay with Torsin-1A (Homo sapiens) [17], 0.825. For the same compound, the composite z-score in the assay with Torsin-1A (Homo sapiens) [18] was found to be 0.598; in assay [19], 1.47. The z-score is -1.3 in assay [7]; -1.22 (inactive) in [9]; -5.9 (inactive) in assay [11]; -2.51 (inactive) in assay [12]; -2.11 (inactive) in [13]; -1.32 (inactive) in [14].

Take `C=C(COC)/C(=C/C[C@H](OC(=O)c1ccncc1)c1ccc(OCCO)cc1)c1cc(C(=O)OC)ccc1OC`: the composite z-score in assay [1] stood at 1.14; in assay [2], 1.18; in assay [3] it was 0.918; in [4], 0.763; in [5] it was 1.38; in [6], 0.329. Besides, the composite z-score was 1.58 in the assay with Lefty1; 0.622 in assay [8]; 0.457 in [10]; 0.616 in assay [15]; -0.0087 in [16]; 0.229 in the assay with Torsin-1A (Homo sapiens) [17]. Further, the composite z-score with Torsin-1A (Homo sapiens) [18] is 0.132; in [19] it was 1.94. The z-score in [7] is -0.408; in assay [9], -0.265 (inactive); in assay [11] it was -3.86 (inactive); in assay [12], -0.999 (inactive); in assay [13], 5.8 (inactive); in assay [14] it was 0.946 (inactive).

Take `CC1(C)OC[C@@]23C=C(Br)[C@@H](C[C@H]12)[C@@]1(CO1)C3=O`: the composite z-score in assay [1] turned out to be 0.424; in [2], 0.62; in [3], 0.139; in assay [4], 0.149; in assay [5], 0.369; in assay [6], 0.122. Also, the composite z-score was 0.439 with Lefty1; 0.0477 in assay [8]; 0.0405 in assay [10]; -0.0131 in assay [15]; -0.0331 in assay [16]; 0.667 in the assay with Torsin-1A (Homo sapiens) [17]. Moreover, the results for the composite z-score (with Torsin-1A (Homo sapiens) [18]; in assay [19]) were 0.483 and 0.474, respectively. For the same compound, the z-score in assay [7] was 0.582; in assay [9] it was -0.0228 (inactive); in assay [11] it was 0.661 (inactive); in [12], 0.844 (inactive); in assay [13], 0.494 (inactive); in assay [14], 0.925 (inactive).

As for `C=CCOC(=O)[C@H]1[C@@H]2C(=O)O[C@@H](c3ccccc3)[C@@H](c3ccccc3)N2[C@@H](c2ccc(OCCOC(=O)[C@H]3C[C@H]4C(=O)NCC(=O)N4[C@H]3c3ccc(O)cc3)cc2)[C@]12C(=O)Nc1ccc(I)cc12`, the composite z-score was 0.611 in [1]; 0.956 in [2]; 0.351 in [3]; 0.843 in assay [4]; 1.2 in [5]; 1.53 in [6]. For the same compound, the composite z-score with Lefty1 was 0.971; in assay [8], 0.204; in assay [10] it was 0.112; in [15], 0.343; in assay [16], -0.0736; with Torsin-1A (Homo sapiens) [17], 0.406. For the same compound, the composite z-score with Torsin-1A (Homo sapiens) [18] was 0.349; in assay [19] it was 1.55. The z-score is -1.28 in assay [7]; -0.8 (inactive) in assay [9]; -0.402 (inactive) in assay [11]; -1.01 (inactive) in assay [12]; -0.13 (inactive) in assay [13]; -0.8 (inactive) in assay [14].

As to `CCOC(=O)C1=CCC(c2cc3ccccc3[nH]2)N(S(=O)(=O)c2ccccc2[N+](=O)[O-])C1` (stereo not given), the composite z-score in [1] is 0.584; in assay [2], 1.2; in assay [3], 0.501; in [4], 0.0547; in [5] it was 0.574; in assay [6], -0.103. For the same compound, the composite z-score in the assay with Lefty1 was 0.306; in assay [8], 0.896; in [10], 0.379; in assay [15] it was -0.141; in assay [16], -0.101; with Torsin-1A (Homo sapiens) [17], 0.0459. Further, the composite z-score with Torsin-1A (Homo sapiens) [18] is 0.609; in assay [19], -0.312. Further, the z-score in [7] was 1.05; in [9], -0.0781 (inactive); in assay [11], -5.05 (inactive); in [12] it was -0.295 (inactive); in assay [13] it was -0.172 (inactive); in assay [14], -0.0943 (inactive).
